Screening results from PubChem BioAssay.
Rv3671c protease: inhibits the M. tuberculosis serine protease Rv3671c. inhibition, % at 5.96 µM. hit rate 0.048% among 320,000. P9WHR9. AID 2606; in the data active = inhibition above about 38%;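 note: extracellular domain of Rv3671c used as enzyme; 0% = enzyme with DMSO and 100% = no enzyme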
Mtb UGM inh: blocks M. tuberculosis UGM enzyme | purified UGM, fluorescence polarization probe displacement | hit rate 0.06% among 320,000 | inhibition, % at 10 µM | P9WIQ1; in the data active = inhibition above about 10%, passing the limit was not always enough; inconclusive = no clear call, values can overlap the other calls
FBA Mtb inh: inhibits M. tuberculosis FBA enzyme; hit rate 2.3% among 360,000; AID 588726; purified M. tuberculosis FBA, fluorescence read-out; inhibition, % at 1 µM;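 note: 0% = vehicle and 100% = reference inhibitor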
Target sequence (P9WQA3 whole entry, looked up): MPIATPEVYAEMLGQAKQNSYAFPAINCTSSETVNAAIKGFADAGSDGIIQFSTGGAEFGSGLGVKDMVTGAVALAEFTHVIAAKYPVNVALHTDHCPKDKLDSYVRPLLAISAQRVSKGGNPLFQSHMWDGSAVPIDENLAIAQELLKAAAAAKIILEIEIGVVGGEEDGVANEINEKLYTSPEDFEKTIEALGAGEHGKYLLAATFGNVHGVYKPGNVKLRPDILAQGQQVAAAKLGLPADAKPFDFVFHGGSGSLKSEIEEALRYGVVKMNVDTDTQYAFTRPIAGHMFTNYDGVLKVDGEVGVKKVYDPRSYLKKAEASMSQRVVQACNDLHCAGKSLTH
GDH-TPI counter-1: counter-screen for M. tuberculosis FBA inhibitors: GDH-TPI coupled enzymes; GDH-TPI coupled enzyme counterscreen, NADH absorbance; inhibition, % at 4.8 µM; hit rate 1.2% among 360,000; in the data active = inhibition above about 30%;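 note: 0% = DMSO wells and 100% = wells lacking the enzyme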
RecA intein inh: blocks M. tuberculosis RecA intein splicing; P9WHJ3; cell-free RecA intein splicing, fluorescence; inhibition, % (no concentration beside the values); hit rate 0.75% among 290,000; in the data active = inhibition above about 30%; inconclusive = no clear call, values can overlap the other calls;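 note: 0% = vehicle wells and 100% = reference inhibitor control wells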
Mtb bLac sens: beta-lactam sensitization of Mtb H37Rv. M. tuberculosis H37Rv growth with meropenem, percent inhibition. inhibition, % at 25 µM. hit rate 0.27% among 330,000; call rule not given here;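 note: growth measured after seven days incubation then overnight dye step; 0% = bacteria only wells and 100% = bacteria with antibiotic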
Mtb FBA inh conf: Mtb FBA inhibition, confirmed | shares compounds with FBA Mtb inh | purified M. tuberculosis FBA, fluorescence read-out | inhibition, % at 1 µM | hit rate 78% among 5,600;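 note: 0% = vehicle wells and 100% = reference inhibitor wells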
GDH-TPI counter-2: inhibits GDH-TPI coupling enzymes, flagging Mtb FBA hits. shares compounds with FBA Mtb inh. inhibition, % at 1 µM. GDH-TPI coupled enzyme counterscreen, fluorescence. AID 652141. hit rate 81% among 5,600; in the data active = inhibition above about 10%
GDH-TPI DR: inhibits GDH-TPI coupling enzymes in dose response | IC50, µM | shares compounds with FBA Mtb inh | AID 652145 | hit rate 79% among 170 | GDH-TPI coupled enzyme assay, fluorescence, artifact counterscreen; call rule not given here
* hit, by the source's call; i = inactive; ? = inconclusive; . = not tested or not shown; + = active, no number. Rows were chosen to be rich in hits. Some 4% of all compounds tested hit in one or more screens of this group. Cut-off read from the data, not from the text of the source, unless noted: active = inhibition above about 27%; inactive = the rest.

SMILES	Rv3671c protease	Mtb UGM inh	FBA Mtb inh	GDH-TPI counter-1	RecA intein inh	Mtb bLac sens	Mtb FBA inh conf	GDH-TPI counter-2	others
CCn1cc(C(=O)NCc2cccnc2)c(=O)c2cc(F)c(N3CCN(C(=O)c4ccco4)CC3)cc21	-7	0	48*	3	2	94	53*	45*
CCCCn1c(N)c(N(CCC(C)C)C(=O)C2CC(=O)N(c3ccccc3OCC)C2)c(=O)[nH]c1=O (configuration not stated)	8	0	4	8	-2	-11	.	.
O=C(O)c1cc(-c2ccc(O)cc2)nc2ccccc12	-3	2	.	.	.	-6	.	.
Cc1cccc(OC(C)C(=O)NC2CCS(=O)(=O)C2)c1C (configuration not stated)	-8	-2	88*	-1	-4	6	119*	83*
Nc1nc2ccccc2n1CCOc1ccc(F)cc1	5	3	0	6	2	-11	.	.
COc1cc2c(cc1NC(=S)Nc1ccccc1C)oc1ccccc12	4	0	111*	36*	1	82	56*	43*
CC1(C)Cc2c(c(-c3ccco3)[nH]c(=O)c2C#N)CS1	-2	5	30*	17	-23	-6	22	17*
C=CCn1c(=N)c(C#N)cc2c(=O)n3ccccc3nc21	-3	-2	51*	2	i	-6	128*	111*
CC1(C(=O)NS(=O)(=O)c2ccc(F)cc2F)CCN1C(=O)c1ccccc1 (configuration not stated)	.	.	4	-1	.	.	.	.
COc1cc(CNc2ncnc3c2ncn3[C@H]2CN(Cc3ccc(Cl)cc3)C[C@@H](CO)O2)cc(OC)c1OC	.	.	1	9	.	.	.	.
CCOc1ccc(/C=N/NC(=S)NC2CC3CCC2C3)cc1 (configuration not stated)	2	-4	31*	1	-1	4	-3	-4
Cc1ccccc1N(CC(=O)N1CCN(c2ccccc2)CC1)S(C)(=O)=O	-2	1	28*	4	2	-4	52*	37*
Cc1cc(-c2nc3ccccc3o2)c2ccccc2n1	-24	1	34*	23	4	50	15	-2	GDH-TPI DR=5.7*
CC(=O)/C(=C/c1ccccc1)C(=O)Nc1ccccc1C	-3	-1	-2	7	-1	13	.	.
Cc1ccc(Cn2c(SCCN3CCCCC3)nc3c2c(=O)n(C)c(=O)n3C)cc1	-1	-3	63*	6	-1	-4	14	11*
COc1cc2cc(C(=O)N(C)C3CCS(=O)(=O)C3)[nH]c2cc1OC (configuration not stated)	0	0	31*	19	4	0	7	-2
CN1CCC(Oc2ccccc2Sc2ccccc2)CC1	1	0	29*	8	9	-5	167*	130*
Cn1c2ccccc2c(=O)c2cc(C#Cc3cccc(N)c3)ccc21	-12	2	8	15	.	2	.	.
Cc1nn(CC(=O)Nc2ccc(N3CCOCC3)cc2)c(C)c1Cl	-2	0	2	-7	1	2	.	.
Cc1ccc(CNS(=O)(=O)c2c(C)[nH]c(=O)[nH]c2=O)cc1	.	1	0	-12	-1	5	.	.
COc1cc(NC(=O)COC(=O)CNC(=O)C23CC4CC(CC(C4)C2)C3)cc(OC)c1	7	4	1	12	.	-1	.	.
